Data reported in PubChem BioAssay (NCATS).
Results filed as inconclusive are left out. Where a call stands in place of a potency, no number is given. Activity calls are given as the source filed them. Calls come from the whole dose curve; as a rule, active = well fitted curve in the direction sought with a large enough effect; inconclusive = small, poorly fitted or top-dose-only effect, or another doubt; inactive = no such curve, though single readings can be large; an effect the other way counts as inactive or inconclusive.

Legend:
[1] = Primary qHTS for inhibitors of nuclear receptor binding SET domain protein 2 (NSD2) in an isogenic RCH-ACV NSD2 p.E1099K mutant (9B) (AID 1645876); note: nearly all actives have a fitted effect of over 70% in size; note: potency is the fitted concentration of half-maximal effect
[2] = Primary qHTS for inhibitors of nuclear receptor binding SET domain protein 2 (NSD2) in an RCH-ACV wild type WT cells (2C) (AID 1645877); note: nearly all actives have a fitted effect of over 70% in size; note: potency is the fitted concentration of half-maximal effect
[3] = target: Glutathione peroxidase 1 (Homo sapiens) (UniProt P07203); experiment: Primary qHTS Assay for Inhibitors of Recombinant Selenoprotein Glutathione Peroxidase 1 (GPX1) (AID 1845191); note: nearly all actives have a fitted effect of over 65% in size
Glutathione peroxidase 1 (Homo sapiens), sequence (P07203 whole entry, looked up): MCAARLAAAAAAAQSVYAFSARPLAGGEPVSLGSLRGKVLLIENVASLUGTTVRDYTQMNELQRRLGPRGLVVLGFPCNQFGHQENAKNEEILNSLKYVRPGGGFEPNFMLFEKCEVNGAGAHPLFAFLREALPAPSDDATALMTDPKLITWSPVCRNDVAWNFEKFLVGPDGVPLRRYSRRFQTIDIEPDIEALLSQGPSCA
Outline: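 GPX1 10 nM, GR 100 nM, GSH 1 mM, NADPH 0.5 mM, CHP 0.5 mM (final). 30-min cpd preincubation, RT. Ex340/Em450 read t=0, t=15 min.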

[4] = target: Phospholipid hydroperoxide glutathione peroxidase GPX4 (Homo sapiens) (UniProt P36969); experiment: Primary qHTS Assay for Inhibitors of Recombinant Selenoprotein Glutathione Peroxidase 4 (GPX4) (AID 1845192); note: nearly all actives have a fitted effect of over 65% in size; note: potency is the fitted concentration of half-maximal effect
Phospholipid hydroperoxide glutathione peroxidase GPX4 (Homo sapiens), sequence (P36969 whole entry, looked up): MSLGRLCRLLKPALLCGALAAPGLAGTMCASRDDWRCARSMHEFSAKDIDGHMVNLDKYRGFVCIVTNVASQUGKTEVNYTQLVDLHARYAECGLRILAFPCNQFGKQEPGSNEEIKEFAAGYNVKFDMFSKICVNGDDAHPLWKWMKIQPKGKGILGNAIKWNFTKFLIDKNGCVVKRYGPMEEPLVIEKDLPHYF
Outline: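 qHTS, GR-coupled: GPX4 200 nM + cpd 30 min RT → GSH 1 mM, NADPH 0.5 mM, GR 100 nM → CHP 0.5 mM start; fluor 340/450 at t0 and t15 min; no-enzyme wells as control.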

## CC(C)NC[C@@H](C(=O)N1CCN(c2ncnc3c2[C@H](C)C[C@H]3O)CC1)c1ccc(Cl)cc1
[1]
  Potency: 1.66 µM (active)
[2]
  Potency: 2.63 µM (active)
[3]
  Potency: inactive
[4]
  Potency: inactive

## CCS(=O)(=O)Nc1ccc2[nH]c(O)c(C(=Nc3ccc(CN4CCCCC4)cc3)c3ccccc3)c2c1
[1]
  Potency: 0.148 µM (active)
[2]
  Potency: 0.0295 µM (active)
[3]
  Potency: inactive
[4]
  Potency: inactive

## O=C1CSC(=O)N1C(CCc1ccncc1)COc1ccc(-c2cccc([N+](=O)[O-])c2)cc1 (stereo not drawn)
[1]
  Potency: 14.8 µM (active)
[2]
  Potency: 11.8 µM (active)
[3]
  Potency: inactive

## CC(=O)SCC(Cc1ccccc1)C(=O)NCC(=O)OCc1ccccc1 (stereo not drawn)
[1]
  Potency: inactive
[2]
  Potency: inactive
[3]
  Potency: inactive
[4]
  Potency: inactive

## NC(=O)Nc1sc(-c2ccc(F)cc2)cc1C(N)=O
[1]
  Potency: 3.32 µM (active)
[2]
  Potency: 3.72 µM (active)
[3]
  Potency: inactive

## O=C(NC1CC1)c1cccc(-c2ccc3c(NC(=O)C4CC4)n[nH]c3c2)c1
[1]
  Potency: 8.33 µM (active)
[2]
  Potency: 5.25 µM (active)
[3]
  Potency: inactive
[4]
  Potency: inactive

## O=C(O)CCCCC(CCSCc1ccccc1)SCc1ccccc1 (stereo not drawn)
[1]
  Potency: inactive
[2]
  Potency: inactive
[3]
  Potency: inactive
[4]
  Potency: 20.2 µM (active)

## COc1cc(C)c(Sc2cnc(NC(=O)c3ccc(CNC(C)C(C)(C)C)cc3)s2)cc1C(=O)N1CCN(C(C)=O)CC1 (stereo not drawn)
[1]
  Potency: 7.42 µM (active)
[2]
  Potency: 4.68 µM (active)
[3]
  Potency: inactive
[4]
  Potency: inactive

## O=C1NCCc2[nH]c(-c3ccncc3)cc21
[1]
  Potency: 2.35 µM (active)
[2]
  Potency: 1.32 µM (active)
[3]
  Potency: inactive
[4]
  Potency: inactive

## Cn1cnc(=N)c2[nH]cnc21
[1]
  Potency: inactive
[2]
  Potency: inactive
[3]
  Potency: inactive
[4]
  Potency: inactive
